From PubChem BioAssay (EPA / NIEHS) come the findings set out here.

Results filed as inconclusive are left out. Calls of active or inactive are those of the source. How the source made its calls: active means hit-call score of the fitted dose curve at least 0.9, where 1 is the maximum; inconclusive means response in the unintended direction; inactive means score below 0.9.

The nature of assay [1]: TOX21_p53_BLA_p2_viability: Viability Assessment in the Tox21 HCT-116 p53 Agonism Beta-lactamase Assay, Phase 2 (AID 2283591).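 Further: compound exposure lasted 16 h at 37 °C; actives lower the ATP signal meaning cytotoxicity.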 In a few lines: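 HCT116 p53-bla cells, 4000/well, dosed after 5 h plating (217-fold dilution of DMSO stocks) and incubated 16 h at 37C. Viability taken as cellular ATP by CellTiter-Glo luminescence after 30 min RT; signal loss marks cytotoxicity.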

Assay [2] in a line: TOX21_p53_BLA_p3_viability: Viability Assessment in the Tox21 HCT-116 p53 Agonism Beta-lactamase Assay, Phase 3 (AID 2283593).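 Further: cells exposed to compound for 16 h before reading.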 An outline of the steps: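 HCT116 cells, 4000/well, dosed 5 h after plating by pin transfer (217-fold dilution from DMSO stock) and incubated 16 h at 37C, 5% CO2. Viability read as ATP luminescence with CellTiter-Glo after 30 min at room temperature.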

The target of assay [3] is Cellular tumor antigen p53 (Homo sapiens) (UniProt P04637). As to the kind of experiment: TOX21_p53_BLA_p3_ratio: Tox21 HCT-116 p53 Agonism Beta-lactamase Assay, Ratio, Phase 3 (AID 2283596). In a few lines:
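Cells were seeded at 4000/well, rested 5 h at 37C, then dosed with DMSO compound solutions (217-fold dilution) for 16 h. CCF4-AM substrate was loaded for 2 h at room temperature, and the 460/530 nm emission ratio was fitted for gain of signal versus DMSO.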

Assay [4] in a line: TOX21_p53_BLA_p4_viability: Viability Assessment in the Tox21 HCT-116 p53 Agonism Beta-lactamase Assay, Phase 4 (AID 2283597).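 Further: hits lower the luminescence signal meaning cytotoxicity.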 In a few lines:
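Cytotoxicity was inferred from loss of CellTiter-Glo luminescence. HCT116 cells had been dosed with compounds after 5 h plating, incubated 16 h at 37C and 5% CO2, and exposed to the CCF4-AM substrate for 2 h.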

Assay [5] has as its target Cellular tumor antigen p53 (Homo sapiens) (UniProt P04637). As to the kind of experiment: TOX21_p53_BLA_p5_ratio: Tox21 HCT-116 p53 Agonism Beta-lactamase Assay, Ratio, Phase 5 (AID 2283599). An outline of the steps:
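HCT-116 p53-bla cells (4000/well) plated 5 h, dosed with compound (217-fold DMSO dilution) for 16 h at 37 C; CCF4-AM substrate 2 h at room temperature. Activity is the 460/530 nm emission ratio (405 nm excitation), fitted in gain-of-signal direction versus DMSO.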

The nature of assay [6]: TOX21_p53_BLA_p5_viability: Viability Assessment in the Tox21 HCT-116 p53 Agonism Beta-lactamase Assay, Phase 5 (AID 2283600). An outline of the steps: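 Luciferase-coupled ATP quantitation of cells treated for 16 h (37C, 5% CO2) with test chemicals delivered in DMSO via a 217-fold dilution; 4000 cells/well; reagent incubated 30 min at room temperature before luminescence reading.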

Assay [7] addresses Cellular tumor antigen p53 (Homo sapiens) (UniProt P04637). As to the kind of experiment: TOX21_p53_BLA_p4_ratio: Tox21 HCT-116 p53 Agonism Beta-lactamase Assay, Ratio, Phase 4 (AID 2283601). An outline of the steps:
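HCT-116 p53 beta-lactamase reporter cells (4000/well) preincubated 5 h, then compound (217-fold dilution of DMSO stock) for 16 h at 37C. CCF4-AM substrate added 2 h at room temperature; 460/530 nm emission ratio fitted upward versus DMSO.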

Sequence of Cellular tumor antigen p53 (Homo sapiens) (P04637 whole entry, looked up): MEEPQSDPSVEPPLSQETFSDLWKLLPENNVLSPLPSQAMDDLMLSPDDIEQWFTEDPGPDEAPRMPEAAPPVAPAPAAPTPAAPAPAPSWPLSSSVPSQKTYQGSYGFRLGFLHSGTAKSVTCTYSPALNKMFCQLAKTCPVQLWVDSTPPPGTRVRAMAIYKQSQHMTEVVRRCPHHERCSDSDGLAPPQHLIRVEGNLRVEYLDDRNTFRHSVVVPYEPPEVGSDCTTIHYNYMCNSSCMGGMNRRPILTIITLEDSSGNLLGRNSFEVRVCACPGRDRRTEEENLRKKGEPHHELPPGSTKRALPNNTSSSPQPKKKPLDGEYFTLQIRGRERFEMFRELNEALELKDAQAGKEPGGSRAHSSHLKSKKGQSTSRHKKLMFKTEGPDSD

For `COc1nc(N)nc2c1ncn2[C@@H]1O[C@H](CO)[C@@H](O)[C@@H]1O`, the call in assay [1], in assay [2], in assay [3], in assay [4], in assay [5] and in assay [6] was inactive. In addition, the outcome in assay [7] was inactive.

In the case of `CC(=O)N1C[C@H](O)C[C@H]1C(=O)O`, the outcome in assay [1], in assay [2], in assay [3], in assay [4], in assay [5] and in assay [6] was inactive. Moreover, the outcome in assay [7] was inactive.

Regarding `OCC(S)CS` (centres undefined), the compound was classed as inactive in assay [1], in assay [4], in assay [5], in assay [6] and in assay [7]. Moreover, the AC50 in assay [2] was 29.5 µM (active); in assay [3], 35.7 µM (active).

Consider `O=C(O)CONC(=O)c1ccccc1`, for which the outcome in assay [1], in assay [2], in assay [3], in assay [4], in assay [5] and in assay [6] was inactive. In addition, the result in assay [7] was inactive.

For the compound `CCCCCCC`, the outcome in assay [1], in assay [2], in assay [3], in assay [4], in assay [5] and in assay [7] was inactive.
